This passage reports outcome and AC50 results from PubChem BioAssay (EPA / NIEHS).

“And” between values parts separate entries of the source, which are not always exact repeats. Identical values can stand only once. More than one record can exist for a structure, and the calls need not agree. The source made the active and inactive calls. Rule for the calls: active = hit-call score of the fitted dose curve at least 0.9, where 1 is the maximum; inactive = score below 0.9.

Read-out in the test: Interleukin 17F (IL17F), IL17F (gene 112744)
Description: BSK_BT_xIL17F: BioMAP Diversity Plus: BT Assay for Interleukin 17F (IL17F) Biomarker Activity (AID 2284243). The following applies: primary human B cells with PBMC. The protocol: BSK_BT is a cell-based, multiplexed-readout assay that uses B cell and peripheral blood mononuclear cells, a human vascular primary cell co-culture, with measurements taken at 24 hours after chemical dosing in a microplate: 96-well plate.BSK_BT_xIL17F is an assay component measured in the BSK_BT assay. It measures secreted IL-17F related to regulation of gene expression using LumineX xMAP technology.Data from the assay component BSK_BT_xIL17F was analyzed at the endpoint, BSK_BT_xIL17F, in the positive analysis fitting direction relative to DMSO as the negative control and baseline of activity. Using a type of cytokine quantitation reporter, gain or loss-of-signal activity can be used to understand protein changes. To generalize the intended target to other relatable targets, this assay endpoint is annotated to the 'cytokine' intended target family, where the subfamily is 'interleukins'.
The levels of cell surface (or secreted, indicated by the prefix "s") biomarker endpoints were measured by ELISA. Overt cytotoxicity to cells in confluent adherent cultures (all systems other than the BT system) was assessed by measuring total protein levels using sulforhodamine B (SRB) staining in parallel cultures at the time of biomarker measurements, indicated as SRB endpoints. For proliferation assays for adherent cell types, individual cell types are cultured at sub-confluence and relative cell numbers quantified by SRB staining at time points optimized for each system (48 h: 3C and CASM3C systems; 72 h: BT and HDF3CGF systems; 96 h: SAg system). SRB was performed by staining cells with 0.1% SRB after fixation with 10% TCA and reading wells at 560 nm.Viability and proliferation of PBMC (T cells) was quantified by Alamar Blue reduction for the SAg and BT systems. For PBMC viability (referred to as PBMC Cytotoxicity within the assay endpoint names), cells were plated (75,000/well in a 96-well plate) and then chemical samples added for 1 h before addition of activators, SEB and TSST-1 (20 ng/mL final concentration each). Cells were incubated for 90 h. Then, Alamar Blue (20 uL/well) (Invitrogen, Cat DAL1100) was added for 6 h, and the plates were read with a fluorescence microplate reader at 546/580 nm (excitation/emission). For PBMC proliferation, cells were plated and activated as above but incubated for only 16 h prior to addition of Alamar Blue. Plates were read after 6 h.
In the case of `O=P(O)(O)CCC(F)(F)C(F)(F)C(F)(F)C(F)(F)C(F)(F)C(F)(F)C(F)(F)C(F)(F)F`, the outcome was inactive. One may read the AC50 as the midpoint of the concentration-response curve, whichever way the signal moves. On to `Cc1cccc2c1ccc1ccccc12`, for which the AC50 is 20 µM (active).

Take `CN(Cc1cnc2nc(N)nc(N)c2n1)c1ccc(C(=O)N[C@@H](CCC(=O)O)C(=O)O)cc1`: the outcome was inactive.

Regarding `O=C(NCc1ncc(C(F)(F)F)cc1Cl)c1c(Cl)cccc1Cl`, the AC50 was 21 µM (active).

As for `O=P(O)(O)CCC(F)(F)C(F)(F)C(F)(F)C(F)(F)C(F)(F)C(F)(F)F`, the outcome was inactive. Turning to `CN(C)c1ccc(C(=C2C=CC(=[N+](C)C)C=C2)c2ccccc2)cc1`, the AC50 was 0.49 µM (active). For `C[C@]12CC[C@@H]3c4ccc(O)cc4CC[C@H]3[C@@H]1C[C@@H](O)[C@@H]2O`, the outcome was inactive. Regarding `OCC(F)(F)C(F)(F)C(F)(F)C(F)(F)C(F)(F)C(F)(F)C(F)(F)C(F)(F)C(F)(F)C(F)(F)C(F)(F)F`, the AC50 was 13.9 nM (active) and 23.8 nM (active). For the molecule `Oc1cc2ccccc2cc1O`, the result was inactive. With `O=C(CC(=O)C(F)(F)C(F)(F)C(F)(F)F)c1cccs1`, the AC50 is 23.2 µM (active) and 25.1 µM (active).

Take `CN(CCO)S(=O)(=O)C(F)(F)C(F)(F)C(F)(F)C(F)(F)C(F)(F)C(F)(F)C(F)(F)C(F)(F)F`: the outcome was inactive and the AC50 was 1.93 µM (active). For the molecule `NC(=NCCCCCCN=C(N)/N=C(\N)Nc1ccc(Cl)cc1)/N=C(\N)Nc1ccc(Cl)cc1`, the AC50 was 5.34 µM (active).

As to `COc1cc(OC)nc(NC(=O)NS(=O)(=O)Nc2ccccc2C(=O)N(C)C)n1`, the result was inactive. Consider `CCCCCCCCCCCCCCCCCC[N+](C)(C)Cc1ccccc1`, for which the AC50 is 2.42 µM (active).

As to `CC1=NN(c2ccccc2)C(=O)C1`, the result was inactive.

For `O=C1c2ccc(O)c(O)c2C(=O)c2c(O)ccc(O)c21`, the result was inactive. `COCN(COC)c1nc(N(COC)COC)nc(N(COC)COC)n1`: the outcome was inactive. In the case of `Clc1ccc(Nc2nnc(Cc3ccncc3)c3ccccc23)cc1`, the result was inactive. For the molecule `OCCN1CN(CCO)CN(CCO)C1`, the AC50 is 20 µM (active). On to `Cc1ccc(N=Nc2c(O)ccc3ccccc23)c(C)c1`, for which the result was inactive. Regarding `C=CC(=O)OCCC(F)(F)C(F)(F)C(F)(F)C(F)(F)C(F)(F)C(F)(F)C(F)(F)C(F)(F)F`, the outcome was inactive. `Cc1ccc(C(=O)c2ccccc2)cc1`: the outcome was inactive. `O=C(O)CCC(F)(F)C(F)(F)C(F)(F)C(F)(F)C(F)(F)F`: the result was inactive. Turning to `C=CC(C)(CCC=C(C)C)OC(C)=O` (centres undefined), the result was inactive. For `O=C(NO)c1ccccc1`, the AC50 was 19.2 µM (active). On to `CC(C)(C)c1ccc(O)c(O)c1`, for which the AC50 was 26 µM (active). Take `CC[N+](CC)(CC)Cc1ccccc1`: the result was inactive.

In the case of `C=CC(=C)CC/C=C(\C)CCC=C(C)C`, the outcome was inactive. Consider `O=C1OC2(c3ccccc31)c1cc(I)c(O)c(I)c1Oc1c2cc(I)c(O)c1I`, for which the outcome was inactive. On the same count and under the same terms, to `COc1cccc(O)c1` belongs “inactive”.

Regarding `O=C(O)C(F)(F)OC(F)(F)C(F)(F)OC(F)(F)C(F)(F)OC(F)(F)C(F)(F)C(F)(F)C(F)(F)F`, the AC50 was 49.6 µM (active) and 47 µM (active).

With `CCOC(=O)CN[C@@H](C(=O)N1CC[C@H]1C(=O)NCc1ccc(/C(N)=N/O)cc1)C1CCCCC1`, the result was inactive. With `O=C(O)CCC(F)(F)C(F)(F)C(F)(F)C(F)(F)C(F)(F)C(F)(F)F`, the outcome was inactive. With `O=S(=O)(O)C(F)(F)C(F)(F)C(F)(F)C(F)(F)C(F)(F)C(F)(F)C(F)(F)C(F)(F)C(F)(F)C(F)(F)F`, the outcome was inactive. With `COC1=CC(=O)C[C@@H](C)[C@]12Oc1c(Cl)c(OC)cc(OC)c1C2=O`, the outcome was inactive. The same measure, in the same setting: the entry for `CCCCC(CC)C(=O)OCCOCCOCCOCCOC(=O)C(CC)CCCC` (centres undefined) is “inactive”; for `C=COC(=O)C(C)(C)CCCCCC` it is “inactive”. As to `CCCCCc1ccc(O)cc1`, the outcome was inactive.
